TSHR antag: Antagonists of the Thyroid Stimulating Hormone Receptor: HTS campaign | TSHR-expressing cells, TSH-stimulated cAMP HTRF, 2 h; stronger effect = lower value | activity change, negative = inhibition, % at 11.5 µM | 0.2% of 330,000 active;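 active means activity change below a set negative limit, meaning inhibition stronger than a set level, cut at about -70% in these data; inconclusive means activity change between two set negative limits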
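Freshly harvested TSHR cells receive pin-tooled compound, then EC80 TSH at 4nM final. After 2 hours at 37 deg C, antibody in lysis buffer and cAMP-d2 are added; 30 minutes at ambient temperature precede the HTRF read.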
Gal4-VP16 FLuc: VP16 counterscreen qHTS for inhibitors of ROR gamma transcriptional activity; Drosophila S2 Gal4-VP16 UAS-luciferase, luminescence, 20 h; Potency, µM (titrated, usually from 53.6 µM), usual class: inhibitors; 3.5% of 310,000 active; AID 2546, 2010;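 further: Gal4-VP16 expression switched on by copper sulfate through the metallothionein promoter; nearly all actives have a fitted effect of over 50% in size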
RORg inh: qHTS for inhibitors of ROR gamma transcriptional activity | Nuclear receptor ROR-gamma (Mus musculus), P51450 | Drosophila S2 Gal4-RORgamma UAS-luciferase reporter, 20 h | Potency, µM (highest dose often 53.6 µM), hits mostly inhibitors | 5.4% of 310,000 active | AID 2551, 2010; further: nearly all actives have a fitted effect of over 60% in size
Target sequence (P51450 whole entry, looked up, the tested form may be a part): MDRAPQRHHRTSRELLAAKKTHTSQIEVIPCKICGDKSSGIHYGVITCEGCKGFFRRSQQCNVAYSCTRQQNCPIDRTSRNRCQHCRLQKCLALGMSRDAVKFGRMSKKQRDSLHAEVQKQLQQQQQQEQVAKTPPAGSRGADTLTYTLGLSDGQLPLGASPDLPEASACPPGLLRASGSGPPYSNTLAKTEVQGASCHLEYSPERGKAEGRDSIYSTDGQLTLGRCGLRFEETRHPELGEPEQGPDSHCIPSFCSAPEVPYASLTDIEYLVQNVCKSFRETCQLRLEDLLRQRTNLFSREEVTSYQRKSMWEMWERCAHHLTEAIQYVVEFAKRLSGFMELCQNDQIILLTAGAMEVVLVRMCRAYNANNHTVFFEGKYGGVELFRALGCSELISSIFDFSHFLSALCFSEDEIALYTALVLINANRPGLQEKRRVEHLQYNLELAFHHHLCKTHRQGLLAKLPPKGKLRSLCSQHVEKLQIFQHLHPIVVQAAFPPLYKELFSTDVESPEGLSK
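A Gal4/UAS one-hybrid system in insect cells: metallothionein-promoter Gal4–ROR gamma fusion plus Photinus luciferase reporter. Copper sulfate 700 uM final, 20 hr ambient incubation, luminescent detection after 10 min with reagent.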
B2AR arrestin: qHTS assay of beta-arrestin-biased ligands of beta2-adrenergic receptor. Potency, µM (titrated, usually from 46.1 µM), usual class: activators. Beta-2 adrenergic receptor (Homo sapiens), P07550. AID 492947, 2010. 0.02% of 330,000 active. beta-arrestin recruitment to beta2AR, cell-based reporter; further: nearly all actives have a fitted effect of over 65% in size
ELG1 DNA repair: qHTS screen for small molecules that inhibit ELG1-dependent DNA repair in human embryonic kidney (HEK293T) cells expressing luciferase-tagged ELG1; HEK293T ELG1-luciferase reporter, luminescence, 16 h; DNA damage induced by 5-fluorouridine; Potency, µM (highest dose often 46.1 µM), most hits filed as inhibitors; 2.3% of 330,000 active; further: nearly all actives have a fitted effect of over 55% in size
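Luminescence from the luciferase reporter, measured 30 min after ONE-Glo reagent at room temperature, was the read-out. Beforehand, 2,000 cells per well were exposed for 16 hr at 37 °C to 5-fluorouridine together with compound or vehicle.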
A number is an active result; 0 = inactive; ? = inconclusive; - = no result shown; ! = not confirmed by another sample; [ ] = another dose, or the depositor's remark. Only some compounds are listed: those with a hit (about 7.5% of all), similar ones and a draw of the others. Unless noted, the call rests on the fitted dose curve; in most records, active means well fitted curve in the direction sought with a large enough effect; inconclusive means small, poorly fitted or top-dose-only effect, or another doubt; inactive means no such curve, though single readings can be large; an effect the other way counts as inactive or inconclusive.

SMILES	TSHR antag	Gal4-VP16 FLuc	RORg inh	B2AR arrestin	ELG1 DNA repair
CC1CCN(CCCNC(=O)c2ccc3c(=O)n(Cc4ccc(Cl)cc4)c(=S)[nH]c3c2)CC1	0	20µM	13µM	0	0
CC1C2CCC3C4CC=C5CC(N(C)C)CC[C@@]5(C)C4CC[C@@]32CN1C (stereo not given in full)	-	0	0	-	-
O=C1CC(c2cc(-c3ccccc3)no2)C1	0	0	0	0	?
COc1ccc(OC)c(-n2c(-c3ccc(O)cc3O)n[nH]c2=S)c1	0	0	?	0	?
O=C(Nc1ccc2c(c1)OCCO2)c1ccc(Cl)c(Cl)c1	0	0	0	0	?
C/C=C/C1=Cc2ccccc2C(C(C(=O)OC)C(=O)OC)N1C(=O)OC (stereo not given)	-	0	0	-	-
Clc1ccccc1/C=C/c1nc(-c2ccccn2)no1	0	?	2.51µM	0	?
Cc1cccc(OCCCc2c(C)n[nH]c2C)c1	0	0	11.2µM	0	0
COC(=O)c1ccc2c(=O)n(Cc3ccc(C(=O)NCCCN4CCOCC4)cc3)c(=S)[nH]c2c1	0	0	0	0	0
CC(C)CCCC(C)C1CCC2C3CC(O)[C@@]4(O)CC(O)CC[C@@]4(C)C3CC[C@@]12C (stereo not given in full)	-	0	0	-	-
Cc1ccc(-n2ncc3c(=O)n(CC(=O)N4CCCc5ccccc54)cnc32)cc1C	0	0	0	0	23µM
Cc1nn(-c2ccccc2)c(C)c1C(=O)OCC(=O)N1c2ccccc2NC(=O)C1(C)C	0	0	0	0	18.4µM
O=C(NC(=S)Nc1ccc(N2CCCCC2)c(Cl)c1)c1ccc2c(c1)OCCO2	0	6.3µM	3.2µM	0	0
Fc1ccccc1Nc1nc(N2CCOCC2)nc(N2CCOCC2)n1	0	0	0	0	5.8µM
CCCCC[C@H](O)/C=C/C=C\C=C\[C@@H](O)C/C=C\CCCC(=O)O	-	0	0	-	-
CC(=O)CSc1nnc2c3ccccc3nc(C(C)(C)C)n12	0	0[10 µM]	0	0	0
COC(=O)c1nnc(N[C@@H](Cc2c[nH]c3ccccc23)C(=O)OC)nc1C(=O)OC	-	0	0	-	-
Fc1ccc(NC(=S)Nc2ccccc2Cl)cc1	0	0	?	0	?
O=C(NC(=S)Nc1ncc(Br)cc1Br)c1cncc(Br)c1	-	?	6.31µM	-	-
COc1ccc(CC(=O)N2CCN(S(=O)(=O)c3cc(Cl)ccc3Cl)CC2)cc1	0	-	-	0	0
CN(C)C(=S)NC(=O)C12CC3(C)CC(C)(CC(C)(C3)C1)C2	0	0	2.51µM	0	0
CCOc1ccccc1/C=C/C(=O)NCC(=O)N1CCC(N(C)C2CCCCC2C)CC1 (stereo not given)	0	0	0	0	0
Cc1c(Cn2ccnc2)c2ccccc2n1CCC(=O)O	-	0	0	-	-
Cc1c(Cl)cccc1NC(=S)N/N=C/c1ccccc1Cl	0	4.47µM	1µM	0	?
COc1ccccc1CC(=O)Nc1cccc(C(=O)Nc2nccs2)c1	0	0	0	0	16.4µM
SMILES	TSHR antag	Gal4-VP16 FLuc	RORg inh	B2AR arrestin	ELG1 DNA repair
CCCS(=O)(=O)N1CCN=C1SCc1cccnc1	0	0	0	0	0
COc1ccccc1-c1c(C)nn2c(NCCN3CCCC3)cc(C)nc12	0	7.08µM	6.31µM	0	0
C#C[C@]1(O)CC[C@H]2[C@H]3CCC4=Cc5oncc5C[C@]4(C)[C@@H]3CC[C@]21C	-	0	0	-	-
O=C(Nc1nnc(-c2ccccn2)o1)c1ccc(Br)cc1	0	0.63µM	0.63µM	0	0
CCn1c(SCC(=O)Nc2ccc(OC)cc2)nc2nc3c(cc2c1=O)COC(C)(C)C3	0	0	0	0	20.6µM
O=C(CCN1C(=O)C2C3CC(C(Br)C3Br)C2C1=O)OCC(=O)c1ccccc1 (stereo not given)	0	0	0	0	0
CCOc1ccc2nc(NC(=O)C3=NN(c4ccccc4)C(=O)CC3)sc2c1	0	0	2.82µM	0	0
O=C(N/N=C/c1cc(O)ccc1[N+](=O)[O-])c1ccc2c(c1)OCCO2	0	8.9µM	10µM	0	?
S=c1nccc(-c2cccs2)[nH]1	0	7.9µM	4µM	0	0
COc1ccc(C(=O)CC(=O)C(=O)Nc2ccc(C)c(C)c2)cc1	0	?	12.6µM	0	0
Cc1ccc(-c2nc(CSCC(=O)N3CCN(c4ccccn4)CC3)c(C)o2)cc1	0	?	?	0	10.3µM
Cc1ccnc(N2C(=O)c3cccc4c([N+](=O)[O-])ccc(c34)C2=O)c1	0	0[0.365 µM]	6.31µM	0	0
NC(=S)N/N=C/c1c(O)c(Br)cc2oc3c(c12)CCCC3	0	?	7.9µM	0	21µM
CCN(C(=O)COC(=O)c1ccccc1NCCO)C1CCS(=O)(=O)C1 (stereo not given)	0	-	-	0	0
C[C@]12CCC(=O)C=C1CCC1C3CC[C@](O)(C(=O)CO)[C@@]3(C)CC3OC312 (stereo not given in full)	-	0	0	-	-
Cc1ccc(C)c(Cn2ncc3ccccc32)c1	0	0	0	0	0
COc1cccc(C(=O)CC(=O)C(=O)Nc2cccc([N+](=O)[O-])c2C)c1	0	?	14µM	0	0
C=CCn1c(C)c(C(C)=O)c(N2CCCC2)nc1=S	0	0	0	0	0
COc1ccc(N2CCN(CCCn3c(=S)[nH]c4ccccc4c3=O)CC2)cc1	0	?	6.3µM	0	0
C[C@H](NC(=O)NCc1ccc(F)cc1)C(=O)O	0	0	0	0	0
CC(C)(C)c1ccc(C(=S)N2CCN(c3ccccc3)CC2)cc1	0	0	?	0	0
CCN(CC)S(=O)(=O)c1ccc(N/N=C/c2cc(OC)c(OC)cc2OC)nc1	0	0	0	0	0
NS(=O)(=O)c1ccc(-c2ccc(/C=N/NC(=O)c3ccccc3O)o2)cc1	0	18µM	3.5µM	0	0
CN(Cc1ccccc1)C(=O)CCSc1nc(-c2ccc3c(c2)OCO3)cc(C(F)(F)F)n1	0	0	0	0	16.4µM
CCn1c(CSc2nc3ccccc3s2)n[nH]c1=S	0	10µM	2.51µM	0	?
SMILES	TSHR antag	Gal4-VP16 FLuc	RORg inh	B2AR arrestin	ELG1 DNA repair
COc1ccc(/C=N/NC(=S)Nc2ccccc2)cc1COc1ccc(F)cc1	0	0.891µM	0.355µM	0	0
CC(C)(C)OC(=O)N1C=CCC1CN1C(=O)COCC1=O (stereo not given)	-	0	0	-	-
CCN(CC)S(=O)(=O)c1ccc2c(c1)c(=O)c(C(=O)N1CCN(c3ccccn3)CC1)cn2C	0	0	0	0	0
C=CCN(CC=C)S(=O)(=O)c1ccc(C(=O)Nc2nnc(CSC)o2)cc1	0	2.8µM	0.56µM	0	18µM
CC1CC(=O)c2c(cc3c(-c4c(O)cc(O)c5c(O)c6c(cc45)OC(C)CC6=O)c(O)cc(O)c3c2O)O1 (stereo not given)	0	13µM	5µM	0	?
COc1ccc(/C=N/Nc2ncc(C(F)(F)F)cc2Cl)cc1OC	0	3.5µM	?	0	0
